Test results published in PubChem BioAssay AID1159580 (chemical genetic matrix, 2015).
Among all 5,500 compounds or so, about 2,000 (36%) were called active. Roughly 18% stayed inconclusive and do not appear here. Cut-off read from the data, not from the text of the source: active = normalized growth mostly below about 0.91 (no sharp cut-off); inconclusive = no clear call, values can overlap the other calls; inactive = mostly above about 0.92. Some of the results follow.

Assay: chemical genetic growth profiling, strain panel (AID 1159580);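 note: tested at 20 µM; growth read once vehicle control cultures reached saturation at 30 °C; 1 = growth at the plate median or of vehicle wells; lower values mean less growth of the strain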
Details: growth OD

Measured: normalized growth

CSc1nc(N)nc(C(C)(C)C)n1
inactive: S. cerevisiae deletion strains, locus YAL013W, strain DEP1, stronger effect = lower value 1.01 | S. cerevisiae deletion strains, locus YBR229C, strain ROT2, stronger effect = lower value 1 | S. cerevisiae deletion strains, locus YCL061C, strain MRC1, stronger effect = lower value 0.993 | S. cerevisiae deletion strains, locus YDL101C, strain DUN1, stronger effect = lower value 0.976 | S. cerevisiae deletion strains, locus YDL134C, strain PPH21, stronger effect = lower value 1.01 | S. cerevisiae deletion strains, locus YDR150W, strain NUM1, stronger effect = lower value 0.978 | S. cerevisiae deletion strains, locus YEL061C, strain CIN8, stronger effect = lower value 1.02 | S. cerevisiae deletion strains, locus YGR078C, strain PAC10, stronger effect = lower value 1.01 | S. cerevisiae deletion strains, locus YHR030C, strain SLT2, stronger effect = lower value 0.974 | S. cerevisiae deletion strains, locus YHR087W, strain rtc3, stronger effect = lower value 1 | S. cerevisiae deletion strains, locus YJL187C, strain SWE1, stronger effect = lower value 1.02 | S. cerevisiae deletion strains, locus YJR043C, strain POL32, stronger effect = lower value 1.01 | S. cerevisiae deletion strains, locus YJR075W, strain HOC1, stronger effect = lower value 0.978 | S. cerevisiae deletion strains, locus YLR039C, strain RIC1, stronger effect = lower value 1.01 | S. cerevisiae deletion strains, locus YLR058C, strain SHM2 (second series), stronger effect = lower value 1.02 | S. cerevisiae deletion strains, locus YLR085C, strain ARP6, stronger effect = lower value 1.03 | S. cerevisiae deletion strains, locus YLR262C, strain YPT6, stronger effect = lower value 1.01 | S. cerevisiae deletion strains, locus YML094W, strain GIM5, stronger effect = lower value 0.981 | S. cerevisiae deletion strains, locus YMR219W, strain ESC1, stronger effect = lower value 1.02 | S. cerevisiae deletion strains, locus YMR263W, strain SAP30, stronger effect = lower value 0.991 | S. cerevisiae deletion strains, locus YNL128W, strain TEP1, stronger effect = lower value 1.02 | S. cerevisiae deletion strains, locus YNL153C, strain GIM3, stronger effect = lower value 0.982 | S. cerevisiae deletion strains, locus YNL298W, strain CLA4 (second series), stronger effect = lower value 1.03 | S. cerevisiae deletion strains, locus YNL322C, strain KRE1, stronger effect = lower value 1 | S. cerevisiae deletion strains, locus YNR030W, strain Alg12, stronger effect = lower value 1 | S. cerevisiae deletion strains, locus YOL006C, strain TOP1, stronger effect = lower value 0.968 | S. cerevisiae deletion strains, locus YPL055C, strain LGE1, stronger effect = lower value 0.989 | S. cerevisiae deletion strains, locus YPL241C, strain CIN2, stronger effect = lower value 1.11 | S. cerevisiae deletion strains, locus YPR135W, strain CTF4, stronger effect = lower value 0.951 | S. cerevisiae strains, strain wild type, stronger effect = lower value 1.02
